Results on one compound are retold here after ChEMBL document CHEMBL2218924, “A broad activity screen in support of a chemogenomic map for kinase signalling research and drug discovery” (Biochem J, 2013).

For test [1], the target named is T1, Ephrin type-B receptor 1 (Homo sapiens) (UniProt P54762).
T1 sequence (whole entry): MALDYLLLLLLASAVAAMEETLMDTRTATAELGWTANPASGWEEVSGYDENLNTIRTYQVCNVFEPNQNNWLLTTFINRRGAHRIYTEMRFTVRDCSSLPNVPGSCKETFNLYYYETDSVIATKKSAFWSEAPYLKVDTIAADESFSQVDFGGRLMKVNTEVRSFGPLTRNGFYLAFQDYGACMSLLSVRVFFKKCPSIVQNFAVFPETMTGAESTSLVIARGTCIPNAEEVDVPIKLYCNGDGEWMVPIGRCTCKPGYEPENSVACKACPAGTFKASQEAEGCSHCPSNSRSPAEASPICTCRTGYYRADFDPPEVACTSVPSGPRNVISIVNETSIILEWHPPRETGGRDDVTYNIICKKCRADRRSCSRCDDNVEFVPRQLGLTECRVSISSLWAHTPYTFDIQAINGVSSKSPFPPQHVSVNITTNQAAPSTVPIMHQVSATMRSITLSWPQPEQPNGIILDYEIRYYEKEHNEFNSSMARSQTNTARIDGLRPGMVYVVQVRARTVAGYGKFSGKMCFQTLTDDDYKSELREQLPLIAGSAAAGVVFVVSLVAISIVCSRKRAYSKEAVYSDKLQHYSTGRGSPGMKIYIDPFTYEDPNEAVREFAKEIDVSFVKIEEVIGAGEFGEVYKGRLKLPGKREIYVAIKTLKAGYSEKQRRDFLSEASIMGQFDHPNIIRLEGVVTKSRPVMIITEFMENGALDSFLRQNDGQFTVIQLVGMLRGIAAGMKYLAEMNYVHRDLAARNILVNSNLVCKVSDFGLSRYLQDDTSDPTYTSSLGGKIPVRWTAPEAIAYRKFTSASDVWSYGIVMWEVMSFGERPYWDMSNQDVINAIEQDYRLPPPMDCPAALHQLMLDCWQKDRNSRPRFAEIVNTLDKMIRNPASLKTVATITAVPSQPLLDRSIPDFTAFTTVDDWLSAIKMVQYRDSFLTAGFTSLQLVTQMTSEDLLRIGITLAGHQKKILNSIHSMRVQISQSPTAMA
The following applies: at 10 µM.

In test [2] the target is T2, Ephrin type-B receptor 2 (Homo sapiens) (UniProt P29323).
T2 sequence (whole entry): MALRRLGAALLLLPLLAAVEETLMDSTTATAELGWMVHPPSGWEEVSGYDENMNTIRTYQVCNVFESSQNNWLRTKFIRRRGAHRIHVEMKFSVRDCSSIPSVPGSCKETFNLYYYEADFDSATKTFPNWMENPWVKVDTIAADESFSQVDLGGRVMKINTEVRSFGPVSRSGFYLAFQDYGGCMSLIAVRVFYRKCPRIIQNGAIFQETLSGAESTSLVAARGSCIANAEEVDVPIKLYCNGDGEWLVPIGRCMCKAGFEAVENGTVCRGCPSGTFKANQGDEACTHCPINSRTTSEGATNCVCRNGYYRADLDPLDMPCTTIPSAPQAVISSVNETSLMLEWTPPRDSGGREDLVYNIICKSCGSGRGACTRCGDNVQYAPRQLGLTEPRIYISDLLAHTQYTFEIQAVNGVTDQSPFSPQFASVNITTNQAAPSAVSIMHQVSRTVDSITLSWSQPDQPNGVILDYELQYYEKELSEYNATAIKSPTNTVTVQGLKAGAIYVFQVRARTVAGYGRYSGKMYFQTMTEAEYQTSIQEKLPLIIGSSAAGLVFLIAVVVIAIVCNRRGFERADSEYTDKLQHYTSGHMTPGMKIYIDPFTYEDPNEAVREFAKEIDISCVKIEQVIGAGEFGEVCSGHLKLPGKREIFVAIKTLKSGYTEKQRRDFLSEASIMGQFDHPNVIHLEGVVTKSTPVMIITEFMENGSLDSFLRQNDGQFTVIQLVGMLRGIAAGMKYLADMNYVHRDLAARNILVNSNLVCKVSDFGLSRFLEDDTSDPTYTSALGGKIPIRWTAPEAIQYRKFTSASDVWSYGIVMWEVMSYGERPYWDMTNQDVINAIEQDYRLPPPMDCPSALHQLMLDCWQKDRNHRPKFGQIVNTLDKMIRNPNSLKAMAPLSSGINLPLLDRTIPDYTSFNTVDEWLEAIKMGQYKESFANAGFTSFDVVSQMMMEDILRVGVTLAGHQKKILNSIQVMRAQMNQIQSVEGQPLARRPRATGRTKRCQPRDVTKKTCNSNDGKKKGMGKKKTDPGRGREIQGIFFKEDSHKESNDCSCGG
The note with it: at 1 µM.

Test [3] addresses T2, Ephrin type-B receptor 2 (Homo sapiens). The note with it: at 10 µM.
The target of test [4] is T3, Ephrin type-B receptor 3 (Homo sapiens) (UniProt P54753).
T3 sequence (whole entry): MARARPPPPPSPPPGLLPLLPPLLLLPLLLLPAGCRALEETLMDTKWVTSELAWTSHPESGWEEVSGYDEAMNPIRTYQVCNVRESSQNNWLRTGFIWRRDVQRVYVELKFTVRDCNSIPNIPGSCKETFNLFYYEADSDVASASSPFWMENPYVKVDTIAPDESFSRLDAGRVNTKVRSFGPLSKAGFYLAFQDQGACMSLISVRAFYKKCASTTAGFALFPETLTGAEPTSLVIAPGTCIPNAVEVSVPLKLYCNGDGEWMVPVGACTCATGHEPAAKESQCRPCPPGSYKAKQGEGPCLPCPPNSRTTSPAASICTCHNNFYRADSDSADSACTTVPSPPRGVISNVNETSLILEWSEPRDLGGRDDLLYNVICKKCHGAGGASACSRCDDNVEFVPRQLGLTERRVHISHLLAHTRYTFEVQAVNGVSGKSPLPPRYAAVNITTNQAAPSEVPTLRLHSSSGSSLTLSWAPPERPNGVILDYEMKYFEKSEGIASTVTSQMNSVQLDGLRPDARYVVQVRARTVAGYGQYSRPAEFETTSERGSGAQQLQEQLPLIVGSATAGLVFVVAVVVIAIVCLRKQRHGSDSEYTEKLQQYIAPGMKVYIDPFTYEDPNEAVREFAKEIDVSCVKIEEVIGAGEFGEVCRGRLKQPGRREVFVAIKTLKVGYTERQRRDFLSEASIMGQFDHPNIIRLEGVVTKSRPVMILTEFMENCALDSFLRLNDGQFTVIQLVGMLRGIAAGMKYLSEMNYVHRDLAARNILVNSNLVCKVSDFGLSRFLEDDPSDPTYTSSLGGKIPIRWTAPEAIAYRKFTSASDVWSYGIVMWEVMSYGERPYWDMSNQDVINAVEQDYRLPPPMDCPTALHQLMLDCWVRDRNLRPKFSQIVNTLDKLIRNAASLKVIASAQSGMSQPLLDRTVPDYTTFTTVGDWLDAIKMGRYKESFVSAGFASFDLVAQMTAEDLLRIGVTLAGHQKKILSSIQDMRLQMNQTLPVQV
The note with it: at 1 µM.

In test [5] the target is T3, Ephrin type-B receptor 3 (Homo sapiens). The following applies: at 10 µM.
For test [6], the target named is T4, Ephrin type-B receptor 4 (Homo sapiens) (UniProt P54760).
T4 sequence (whole entry): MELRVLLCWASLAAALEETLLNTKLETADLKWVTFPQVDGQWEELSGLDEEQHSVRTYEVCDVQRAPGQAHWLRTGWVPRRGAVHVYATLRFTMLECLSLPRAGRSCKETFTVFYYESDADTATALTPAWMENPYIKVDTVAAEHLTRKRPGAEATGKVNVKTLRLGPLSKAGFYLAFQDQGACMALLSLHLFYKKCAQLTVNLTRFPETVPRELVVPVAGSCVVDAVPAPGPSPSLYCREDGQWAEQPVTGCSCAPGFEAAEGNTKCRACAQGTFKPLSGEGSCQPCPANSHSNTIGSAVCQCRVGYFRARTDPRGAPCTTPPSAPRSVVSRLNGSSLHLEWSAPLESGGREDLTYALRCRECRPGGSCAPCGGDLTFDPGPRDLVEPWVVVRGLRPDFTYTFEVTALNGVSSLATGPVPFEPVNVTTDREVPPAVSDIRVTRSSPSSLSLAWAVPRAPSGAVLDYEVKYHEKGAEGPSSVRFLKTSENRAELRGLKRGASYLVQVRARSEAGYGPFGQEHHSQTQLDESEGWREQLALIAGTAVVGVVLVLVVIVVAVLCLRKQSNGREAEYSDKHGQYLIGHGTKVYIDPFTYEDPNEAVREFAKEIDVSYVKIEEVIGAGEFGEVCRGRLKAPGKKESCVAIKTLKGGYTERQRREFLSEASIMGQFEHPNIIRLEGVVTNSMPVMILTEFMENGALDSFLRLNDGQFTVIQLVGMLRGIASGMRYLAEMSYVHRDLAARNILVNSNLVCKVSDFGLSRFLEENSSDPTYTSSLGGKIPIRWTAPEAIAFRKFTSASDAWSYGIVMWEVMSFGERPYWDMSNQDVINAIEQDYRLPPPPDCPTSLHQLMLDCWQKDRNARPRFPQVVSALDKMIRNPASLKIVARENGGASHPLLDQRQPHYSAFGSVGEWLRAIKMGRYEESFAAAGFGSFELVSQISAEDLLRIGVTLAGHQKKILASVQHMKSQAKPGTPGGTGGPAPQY
The note with it: at 1 µM.

Test [7] has as its target T4, Ephrin type-B receptor 4 (Homo sapiens). The following applies: at 10 µM.
For test [8], the target named is Receptor tyrosine-protein kinase erbB-4 (Homo sapiens) (UniProt Q15303). The following applies: at 1 µM.
Chain of Receptor tyrosine-protein kinase erbB-4 (Homo sapiens) (Q15303 whole entry): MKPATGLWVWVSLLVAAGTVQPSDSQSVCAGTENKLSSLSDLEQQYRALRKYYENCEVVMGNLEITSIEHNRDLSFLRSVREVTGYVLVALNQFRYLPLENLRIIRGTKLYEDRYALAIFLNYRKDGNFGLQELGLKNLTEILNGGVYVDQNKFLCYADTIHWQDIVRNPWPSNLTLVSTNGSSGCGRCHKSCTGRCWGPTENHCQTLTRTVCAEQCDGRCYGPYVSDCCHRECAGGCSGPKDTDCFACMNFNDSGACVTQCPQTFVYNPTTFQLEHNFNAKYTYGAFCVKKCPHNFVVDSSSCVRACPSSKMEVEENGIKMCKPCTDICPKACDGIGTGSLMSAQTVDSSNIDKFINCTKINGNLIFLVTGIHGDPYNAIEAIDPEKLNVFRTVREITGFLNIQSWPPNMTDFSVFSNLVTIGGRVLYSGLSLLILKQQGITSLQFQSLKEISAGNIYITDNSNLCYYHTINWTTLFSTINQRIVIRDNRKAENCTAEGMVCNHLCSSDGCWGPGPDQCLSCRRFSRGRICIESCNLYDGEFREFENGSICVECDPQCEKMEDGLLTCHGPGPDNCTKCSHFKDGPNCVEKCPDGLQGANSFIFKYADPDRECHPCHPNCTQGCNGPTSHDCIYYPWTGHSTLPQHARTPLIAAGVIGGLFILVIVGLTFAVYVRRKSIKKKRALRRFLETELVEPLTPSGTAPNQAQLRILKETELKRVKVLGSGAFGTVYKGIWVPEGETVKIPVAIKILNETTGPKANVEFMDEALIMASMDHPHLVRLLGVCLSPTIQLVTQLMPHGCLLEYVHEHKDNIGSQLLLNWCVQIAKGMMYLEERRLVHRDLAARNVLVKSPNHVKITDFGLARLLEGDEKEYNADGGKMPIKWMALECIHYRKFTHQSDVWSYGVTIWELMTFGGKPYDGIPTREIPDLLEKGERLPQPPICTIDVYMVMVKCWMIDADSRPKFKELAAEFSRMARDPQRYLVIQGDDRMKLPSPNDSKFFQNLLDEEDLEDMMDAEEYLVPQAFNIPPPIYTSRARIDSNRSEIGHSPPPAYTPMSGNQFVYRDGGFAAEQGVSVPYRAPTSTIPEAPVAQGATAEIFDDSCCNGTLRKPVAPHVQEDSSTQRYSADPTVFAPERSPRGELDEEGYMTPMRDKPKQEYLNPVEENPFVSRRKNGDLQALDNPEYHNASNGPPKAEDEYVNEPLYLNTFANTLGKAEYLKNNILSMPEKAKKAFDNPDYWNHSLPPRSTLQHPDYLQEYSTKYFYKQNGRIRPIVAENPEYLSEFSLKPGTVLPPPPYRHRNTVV
Test [9] shares this target. The note with it: at 10 µM.
Test [10] concerns the target Focal adhesion kinase 1 (Homo sapiens) (UniProt Q05397). The following applies: at 1 µM.

In general, residual activity refers to the signal under treatment as a percentage of the control signal.

Chain of Focal adhesion kinase 1 (Homo sapiens) (Q05397 2-1052 limits assumed): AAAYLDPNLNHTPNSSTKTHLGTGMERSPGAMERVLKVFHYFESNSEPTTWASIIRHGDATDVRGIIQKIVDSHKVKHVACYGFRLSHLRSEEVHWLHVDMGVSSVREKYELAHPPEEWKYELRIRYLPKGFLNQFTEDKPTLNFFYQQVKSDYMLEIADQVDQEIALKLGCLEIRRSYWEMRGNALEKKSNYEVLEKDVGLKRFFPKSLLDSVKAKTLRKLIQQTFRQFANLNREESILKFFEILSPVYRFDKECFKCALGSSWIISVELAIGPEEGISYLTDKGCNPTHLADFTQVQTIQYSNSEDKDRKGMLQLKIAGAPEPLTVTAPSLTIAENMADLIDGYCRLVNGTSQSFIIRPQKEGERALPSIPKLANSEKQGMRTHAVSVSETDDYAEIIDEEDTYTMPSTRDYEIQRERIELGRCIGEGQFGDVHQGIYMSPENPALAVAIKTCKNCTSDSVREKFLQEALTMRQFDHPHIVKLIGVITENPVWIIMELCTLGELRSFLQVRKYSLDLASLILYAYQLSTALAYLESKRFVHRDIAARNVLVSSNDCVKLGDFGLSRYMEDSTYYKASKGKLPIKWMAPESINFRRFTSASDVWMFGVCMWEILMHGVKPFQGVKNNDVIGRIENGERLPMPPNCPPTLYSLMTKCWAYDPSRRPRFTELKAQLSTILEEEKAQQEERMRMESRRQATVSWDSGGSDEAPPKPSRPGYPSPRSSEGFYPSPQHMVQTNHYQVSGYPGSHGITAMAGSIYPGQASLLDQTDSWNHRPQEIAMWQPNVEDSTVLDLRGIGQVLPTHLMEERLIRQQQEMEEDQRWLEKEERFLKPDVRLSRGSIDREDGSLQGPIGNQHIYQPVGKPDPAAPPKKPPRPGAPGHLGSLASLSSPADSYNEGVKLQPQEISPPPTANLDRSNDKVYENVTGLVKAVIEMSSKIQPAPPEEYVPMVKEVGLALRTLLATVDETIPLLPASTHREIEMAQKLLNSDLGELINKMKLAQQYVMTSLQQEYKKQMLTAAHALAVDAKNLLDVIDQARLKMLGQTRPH

`C[S+]([O-])c1ccc(-c2nc(-c3ccc(F)cc3)c(-c3ccncc3)[nH]2)cc1` (stereo not given): the residual activity is 56% in test [1]; 101% in test [2]; 61% in test [3]; 114% (inactive) in [4]; 105% in test [5]; 107% in test [6]. Moreover, the residual activity in [7] was found to be 41%; in [8], 115%; in test [9], 82%; in test [10], 125%.
